# Assay outcomes deposited in PubChem BioAssay by National Center for Advancing Translational Sciences (NCATS).
# Only some compounds are listed: those with a hit (about 2.2% of all), similar ones and a draw of the others.
# Giardia kill: kills Giardia lamblia; Giardia lamblia trophozoite viability; AID 540267; hit rate 0.15% among 340,000; activity change, % at 7.66 µM, hits read low; in the data active means activity change below about -80%; inconclusive means between about -30% and that limit;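 further: parasites exposed to compound for two days anaerobically before the ATP read; on the % scale 0 is the no-effect control and ±100 the full control effect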
#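 Compounds were tested on trophozoites seeded at 100 cells/well and held 48 hrs at 37 deg C anaerobically. An ATP-based luminescent kit measured the remaining live cells.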
# TrxR1 inh: rat TrxR1 inhibition; O89049; recombinant rTrxR1, NADPH fluorescence consumption, selenite substrate; Potency, µM (series often up to 114 µM), for inactives: at the top dose activity change, negative = inhibition, actives largely listed as inhibitors; hit rate 1% among 390,000; further: potency means the concentration at half of the fitted maximal effect; on the % scale 0 is the no-effect control and ±100 the full control effect; nearly all actives have a fitted effect of over 65% in size
#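 Rat TrxR1 (90 nM in the dispensed reagent) was pre-reduced with 400 uM NADPH for 5 min at room temperature, then incubated with compound for 15 min. After 400 uM selenite was added, NADPH fluorescence (Ex 340/Em 450 nm) was followed for 8 min.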
# BRCA1 expr act: BRCA1 expression activation; MCF7-BRCA1-FFLuc reporter, luminescence, 48 h; response scale: scaled: vehicle 0%, 10 µM genistein 100%; Potency, µM (doses to about 46.1 µM), for the others: at the highest dose activation, hits mostly activators; hit rate 1.1% among 380,000; further: potency means the concentration at half of the fitted maximal effect; nearly all actives have a fitted effect of over 80% in size
#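 MCF7-BRCA1-FFLuc, 2000 cells/well; 2 h attach, 37 °C/5% CO2; compound 48 h; luciferase substrate 15 min; luminescence end-point. Norm. to genistein 10 microM max activation and DMSO; concentration-response curves fitted.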
# TrxR1 substrate: is turned over as a substrate by rat TrxR1; O89049; purified TrxR1 substrate turnover, NADPH consumption readout; Potency, µM (highest dose often 114 µM), without a hit: at the top dose activity change, negative = substrate turnover; hit rate 0.01% among 390,000; AID 588456; further: potency means the concentration at half of the fitted maximal effect; on the % scale 0 is the no-effect control and ±100 the full control effect; nearly all actives have a fitted effect of over 50% in size
#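 Rat TrxR1, dispensed at 90 nM, was prereduced with 400 uM NADPH (final) for 5 min at ~22 deg C, then incubated with compound 15 min before 400 uM selenite. A first-read NADPH fluorescence drop versus no-compound background flagged substrates.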
# IL-2 act: activates IL-2 in a cell-based reporter assay; activation, % (series mostly up to about 46 µM); AID 652025; hit rate 0.065% among 360,000; IL-2 activation reporter assay, cell-based qHTS; stimulated with anti-CD3/CD4/CD28 beads; in transgenic mouse T cells; in the data active means activation above about 50%; inconclusive means mostly about 30% to 49%; further: 0% is about no effect
#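 Unstimulated transgenic mouse T cells, 750 per well, received compound and, after 60 minutes, anti-CD3/anti-CD4 bead plus anti-CD28 stimulation. EGFP and DsRed were quantified after 18 hours.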
# IDH1 R132H inh: human IDH1 R132H inhibition; AID 602179; Potency, µM (top dose mostly 76.6 µM), without a hit: top-dose activity change, negative = inhibition, actives largely listed as inhibitors; O75874; hit rate 0.093% among 390,000; IDH1-R132H enzyme, NADPH consumption, diaphorase/resazurin fluorescence; further: potency means the concentration at half of the fitted maximal effect; on the % scale 0 is the no-effect control and ±100 the full control effect; nearly all actives have a fitted effect of over 65% in size
# Target sequence (O75874 whole entry R132H, stated change not applied): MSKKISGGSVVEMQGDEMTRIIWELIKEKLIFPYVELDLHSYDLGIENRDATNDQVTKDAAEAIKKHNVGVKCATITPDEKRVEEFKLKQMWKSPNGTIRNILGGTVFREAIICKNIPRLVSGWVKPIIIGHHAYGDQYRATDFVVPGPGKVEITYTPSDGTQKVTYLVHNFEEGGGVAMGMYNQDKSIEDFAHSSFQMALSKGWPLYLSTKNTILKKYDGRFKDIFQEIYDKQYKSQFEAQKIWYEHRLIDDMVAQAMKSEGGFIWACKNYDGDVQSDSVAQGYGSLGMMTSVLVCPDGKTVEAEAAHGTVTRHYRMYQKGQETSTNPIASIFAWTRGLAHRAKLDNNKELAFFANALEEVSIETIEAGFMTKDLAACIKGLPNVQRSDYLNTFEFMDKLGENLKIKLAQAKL
#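 IDH1-R132H (0.5 ug/mL) preincubated 30 min with compound, then NADPH (0.016 mM) and alpha-KG (2 mM) added; 80 min at RT, pH 7.5. Remaining NADPH coupled via diaphorase/resazurin to fluorescence (540/590 nm); concentration-response curves normalized to no-enzyme control.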
# * marks the source's active call; other numbers are inactive results; ? = inconclusive; . = no result given; [ ] = dose if it differs, or a comment. Unless noted, the call rests on the fitted dose curve; in most records, active means well fitted curve in the direction sought with a large enough effect; inconclusive means small, poorly fitted or top-dose-only effect, or another doubt; inactive means no such curve, though single readings can be large; an effect the other way counts as inactive or inconclusive.
SMILES,Giardia kill,TrxR1 inh,BRCA1 expr act,TrxR1 substrate,IL-2 act,IDH1 R132H inh
O=C(Nc1nnc(-c2ccco2)o1)c1ccc([N+](=O)[O-])s1,-80.9*,?,-68.2%,-1.1%[57.1 µM],0.3,3.1%
COc1ccc(NC(=O)c2cc(C)on2)cc1OC,2.7,13.4%,14.5%,4.4%,2.6,10.9%
Cc1ccc(CNC(=O)Cn2ccn(-c3cccc(Cl)c3)c(=O)c2=O)cc1,.,5.0%,.,9.0%[11.4 µM],.,-15.1%
CC(=O)c1cccc(Nc2ccc(-c3ccccc3F)nn2)c1,-7.7,27.4%[57.1 µM],11.2µM*,3.1%[57.1 µM],-0.3,12.3%
COc1ccc(CCNC(=O)c2ccc3nc(-c4ccco4)c(-c4ccco4)nc3c2)cc1OC,-0.4,2.51µM*,-69.8%,-4.2%,-1.6,-2.9%
CCCS(=O)(=O)c1c(S(=O)(=O)CCC)c2c3ccccc3ccn2c1C(=O)OC,4.4,-2.5%,-0.7%,24.7%,-2.5,4.0%
COc1ccc(Nc2ncnc3sccc23)cc1,-29.9,7.5%,7.08µM*,-2.1%,-0.9,2.1%
O=C(CCCn1cnc([N+](=O)[O-])n1)Nc1ccc(Cl)cc1Cl,?,-31.7%,3.4%,-17.0%,-0.3,-4.0%
O=C(NCCC1=CCCCC1)c1ccc([N+](=O)[O-])cc1,13.7,-6.7%,?,-7.8%,-0.3,7.9%
Cc1[nH]c2ccccc2c1/C=C/c1cc[n+](C)cc1,-8.8,-30.4%,-61.4%,-21.9%,192.4*,5.1%
CC1CCN(C(=O)c2ccc(-c3ccccc3Cl)o2)CC1,-25.2,-21.9%[57.1 µM],?,1.9%[57.1 µM],2.7,-10.0%
COc1ccc(-c2cc(-c3ccccc3O)[nH]n2)cc1OC,-2.4,9.8%,?,-1.5%,-0.6,3.9%
N#CCC(=O)N/N=C/c1ccc(OCc2ccccc2)cc1,23.8,6.4%[57.1 µM],7.94µM*,-3.8%[57.1 µM],-0.6,0.1%
O=[n+]1c2c(n([O-])c3cc(F)c(F)cc31)CCCC2,-5.4,3.55µM*,-3.7%,-8.0%,0.4,-1.9%
N/C(=N\OC(=O)c1ccc([N+](=O)[O-])cc1)c1cccnc1,-0.7,-19.9%,?,-13.8%,3.2,5.0%
O=C(CCC(=O)Nc1ccc(Cl)cc1Cl)N/N=C/c1ccc([N+](=O)[O-])o1,-82.0*,11.2µM*,-87.0%,-5.4%,-0.4,11.1%
Cc1ccc(NCC(=O)N/N=C\c2ccc([N+](=O)[O-])o2)cc1,-106.1*,?,-97.2%,4.9%,-4.0,3.6%
Cc1ccc(NC(=O)CCC(=O)c2ccc(F)cc2)cc1Cl,-20.5,-10.9%,2.8%,-9.6%,0.8,-0.2%
Cc1cc(C(=O)N/N=C/c2cc(Br)c(Br)o2)n[nH]1,12.4,35.5µM*,24.0%,-1.2%,1.6,6.0%
NC(=O)c1cc(Cc2ccccc2)sc1NC(=O)c1ccco1,-3.6,-3.3%,7.94µM*,4.9%,-2.5,2.3%
Cc1ccc(-c2n[nH]c3c2C(c2cccs2)N(c2ccc(Cl)cc2)C3=O)cc1 (stereo not given),.,4.1%,-62.2%,-3.7%,.,0.0%
CCOc1ccc(C2=NC(c3cccs3)=Nc3ccc(C(C)C)cc3N2)cc1,.,2.6%,.,-8.5%,.,13.1%
Cc1nn(-c2ccccn2)c2c1-c1nc(N)sc1CC2,.,?,-6.9%,-19.0%,.,.
Cc1nn(-c2ccccc2)c(Cl)c1/C=N/NC(=O)c1ccco1,-4.1,2.0%,6.31µM*,-3.3%,-0.3,3.9%
O=C(O)CC(CC(=O)Nc1ccc(-n2ccc(C(F)(F)F)n2)cc1)c1ccccc1 (stereo not given),12.1,-5.4%,2.1%,-2.8%,0.2,-1.1%
SMILES,Giardia kill,TrxR1 inh,BRCA1 expr act,TrxR1 substrate,IL-2 act,IDH1 R132H inh
CC(C)(C)n1ncc2c(=O)n(Cc3ccc(Cl)c(C(F)(F)F)c3)cnc21,.,8.3%,.,-4.3%,.,.
O=c1c(C(c2ccc(F)cc2)c2c(O)nc3n(c2=O)CCCS3)c(O)nc2n1CCCS2,9.7,14.1µM*,-4.4%,-4.4%,0.9,1.3%
CCOCCCNC(=O)Nc1cc(C(=O)NCc2ccc(C(C)C)cc2)ccc1N1CCCC1,.,31.3%[57.1 µM],.,6.7%[57.1 µM],.,-13.0%
COCCN1CCc2nc(SCC(=O)Nc3ccc(C)c(Cl)c3)[nH]c(=O)c2C1,.,17.3%,.,2.8%,.,0.0%
COc1ccccc1NC(c1cccnc1)c1ccc2cccnc2c1O (stereo not given),-19.6,0.708µM*,8.8%,-6.2%,-0.9,2.4%
CC(=O)Nc1ccc(C(=O)OCCc2ccccc2)cc1,8.9,22.2%,5.01µM*,-0.8%,-0.1,-11.1%
NC(=O)C1CCCN(C(=O)c2ccc(-c3cccc(Cl)c3Cl)o2)C1 (stereo not given),11.3,-14.6%[57.1 µM],?,-5.9%[57.1 µM],-1.6,13.2%
O=C(NCc1ccco1)c1cccc(NC(=O)c2ccco2)c1,5.0,50.1µM*,1.9%,2.4%,-4.1,4.5%
O=C(Nc1cccc(Cl)c1Cl)c1cc(S(=O)(=O)N2CCCCC2)ccc1F,.,17.4%[57.1 µM],.,1.5%[57.1 µM],.,-8.6%
COc1ccc(-n2cccc2/C=C/[N+](=O)[O-])cc1,-19.2,10µM*,-80.3%,2.7%,-6.0,9.5%
Cc1cccnc1Nc1nc(-c2ccc(O)cc2)cs1,-29.1,2.2%,4.47µM*,-9.5%,-2.4,1.9%
Cc1ccc(C(=O)N/N=C\c2sccc2C)cn1,-18.4,0.8%,?,-13.9%,0.5,-4.5%
O=C(c1cc(COc2ccc(F)cc2F)on1)N1CCSCC1,6.3,12.5%,7.94µM*,1.4%,-0.8,-7.6%
CCN(CC)c1ccc(Nc2nc(-c3cccnc3)cs2)cc1,-13.9,13.8%,3.98µM*,6.6%[57.1 µM],-1.5,6.7%
Nc1ccc(C(=O)OCc2nc3c(ccc4ccccc43)[nH]2)cc1,-8.1,-3.4%[57.1 µM],7.08µM*,-1.8%[57.1 µM],-1.5,16.6%
Cc1ccc2c(C)c(C(=O)N(C)C(C)c3ccon3)oc2c1C (stereo not given),-11.8,2.8%,10µM*,-5.1%,1.9,-4.7%
CCOC(=O)c1ccc(NC(=S)N2CCCC(C)C2)cc1 (stereo not given),-1.5,17.5%[57.1 µM],58.0%,-14.1%[57.1 µM],-0.8,11.1%
CCOc1ccc(-c2ccc(SC)nn2)cc1,-87.3*,34.6%[57.1 µM],?,9.0%[57.1 µM],-0.9,12.5%
COc1cccc(NC(=O)Nc2ccc(C)c(Cl)c2)c1,-15.8,3.7%[57.1 µM],7.08µM*,1.6%[57.1 µM],-2.7,-8.0%
CCN(CC)S(=O)(=O)c1cccc(C(=O)N/N=C/c2ccc([N+](=O)[O-])o2)c1,-20.1,-52.1%,-83.1%,2.8%[57.1 µM],0.9,-1.0%
COc1ccc(NC(=O)C23CCC(C)(C(=O)O2)C3(C)C)cc1 (stereo not given),-5.9,18.6%,-0.4%,7.2%,-2.5,3.9%
